Values joined by “and” are separate entries in the source; they are usually repeats but may differ in a detail not shown here. Identical values can stand only once. Records with an inconclusive call do not appear. A call without a number means that no potency is given here. Active and inactive are the calls of the source. Unless noted, calls follow the shape of the dose curve; as a rule, active = well fitted curve in the direction sought with a large enough effect; inconclusive = small, poorly fitted or top-dose-only effect, or another doubt; inactive = no such curve, though single readings can be large; an effect the other way counts as inactive or inconclusive.
How the values were obtained:
[1] = Cell Viability - SK-N-SH (AID 435; calls by dose curve;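 also: potency is read from the fitted curve at half-maximal effect; compound exposure lasted 40 h at 37 °C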); settings: SK-N-SH neuroblastoma cell viability qHTS
Method in brief: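 CellTiter-Glo ATP luminescence, 20 min RT read; cells pre-plated 5 hr, compound 40 hr at 37 °C, 1500 cells/well, complete medium. Normalized DMSO = 0, 100 uM tamoxifen = 100% inhibition; Hill-fit AC50.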

[2] = Cellular Toxicity (caspase-3) Renal Proximal Tubule (AID 667); settings: renal proximal tubule cells; at 91.7 µM (top of the series), primary cells freshly taken from rat, solvent-only wells 0%, staurosporine 100% unless noted;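 also: cells exposed to compound for 16 hours at 37 °C before detection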
Method in brief: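 Luminescent caspase 3/7 signal from peptide-aminoluciferin cleavage measures apoptosis in freshly isolated rat kidney proximal tubule cells after 16 h compound exposure. Concentration-response data are normalized to DMSO and 10 uM staurosporine, and AC50 values come from Hill equation fits.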

[3] = Cell Viability - LYMP2-001 (AID 921); settings: LYMP2-001 lymphoblastoid cell viability; series mostly up to 92.2 µM;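 also: cells exposed to compound for 24 h at 37 °C; nearly all actives have a fitted effect of over 70% in size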
Method in brief: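 CellTiter-Glo luminescence (intracellular ATP) after 24 hr compound exposure at 37 C, 2500 lymphoblastoid cells/well in complete medium. AC50 fitted with standard Hill equation; tetraoctylammonium bromide positive control.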

[4] = Cell Viability - LYMP1-003 - Assay at 24 hr (AID 963); settings: LYMP1-003 lymphoblastoid cell viability; series mostly up to 92.2 µM
Method in brief: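 CellTiter-Glo luminescence (intracellular ATP) read after 24 hr, 37 C compound exposure of 2500 LYMP1-003 human lymphoblastoid cells/well in complete medium; qHTS concentration series; AC50 via standard Hill equation.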

[5] = Cell Viability - LYMP2-015 (AID 971); settings: LYMP2-015 lymphoblastoid cell viability; series mostly up to 92.2 µM;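 also: cells exposed to compound for 24 h; nearly all actives have a fitted effect of over 55% in size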
Method in brief: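 qHTS cytotoxicity: 2500 cells/well, 5 hr 37 C, compound 24 hr 37 C, CellTiter-Glo 30 min RT, luminescence. Loss of ATP = toxicity; AC50 via standard Hill fit.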

[6] = Cell Viability - LYMP2-010 (AID 981); settings: LYMP2-010 lymphoblastoid cell viability, qHTS; series mostly up to 92.2 µM;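 also: cells exposed to compound for 24 hours at 37 °C; nearly all actives have a fitted effect of over 55% in size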
Method in brief: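 qHTS cytotoxicity, 1536-well: 2500 cells/well, 5 hr settle, 24 hr compound at 37 C, CellTiter-Glo 30 min RT, luminescence read. Decrease in ATP = toxicity; AC50 via standard Hill equation. Positive control tetraoctylammonium bromide.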

[7] = Cell Viability - LYMP2-012 (AID 982); settings: LYMP2-012 lymphoblastoid cell viability qHTS; series mostly up to 92.2 µM;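 also: cellular ATP by luciferase luminescence where a drop means cytotoxicity; cells exposed to compound for one day before reading; nearly all actives have a fitted effect of over 55% in size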
[8] = Cell Viability - LYMP2-022 (AID 987); settings: LYMP2-022 lymphoblastoid cell viability; series mostly up to 92.2 µM; also: nearly all actives have a fitted effect of over 55% in size
Method in brief: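 Luminescent ATP read-out (CellTiter-Glo, 30 min, RT) after 24 hr, 37 C compound exposure of 2500 human lymphoblastoid cells/well in complete medium. Cytotoxicity taken as concentration-dependent ATP loss; AC50 from standard Hill equation.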

[9] = target: Glucocorticoid receptor (Homo sapiens) (UniProt P04150); test: qHTS assay for small molecule agonists of glucocorticoid receptor signaling (AID 588532; active = well fitted curve in the direction sought with a large enough effect in the signal ratio, with a control signal flat; the % refers to the signal ratio); settings: HeLa MMTV-bla, beta-lactamase ratio, agonist, 18 h; stronger effect = higher value; percent of dexamethasone control, DMSO zero
Glucocorticoid receptor (Homo sapiens), sequence (P04150 whole entry, looked up): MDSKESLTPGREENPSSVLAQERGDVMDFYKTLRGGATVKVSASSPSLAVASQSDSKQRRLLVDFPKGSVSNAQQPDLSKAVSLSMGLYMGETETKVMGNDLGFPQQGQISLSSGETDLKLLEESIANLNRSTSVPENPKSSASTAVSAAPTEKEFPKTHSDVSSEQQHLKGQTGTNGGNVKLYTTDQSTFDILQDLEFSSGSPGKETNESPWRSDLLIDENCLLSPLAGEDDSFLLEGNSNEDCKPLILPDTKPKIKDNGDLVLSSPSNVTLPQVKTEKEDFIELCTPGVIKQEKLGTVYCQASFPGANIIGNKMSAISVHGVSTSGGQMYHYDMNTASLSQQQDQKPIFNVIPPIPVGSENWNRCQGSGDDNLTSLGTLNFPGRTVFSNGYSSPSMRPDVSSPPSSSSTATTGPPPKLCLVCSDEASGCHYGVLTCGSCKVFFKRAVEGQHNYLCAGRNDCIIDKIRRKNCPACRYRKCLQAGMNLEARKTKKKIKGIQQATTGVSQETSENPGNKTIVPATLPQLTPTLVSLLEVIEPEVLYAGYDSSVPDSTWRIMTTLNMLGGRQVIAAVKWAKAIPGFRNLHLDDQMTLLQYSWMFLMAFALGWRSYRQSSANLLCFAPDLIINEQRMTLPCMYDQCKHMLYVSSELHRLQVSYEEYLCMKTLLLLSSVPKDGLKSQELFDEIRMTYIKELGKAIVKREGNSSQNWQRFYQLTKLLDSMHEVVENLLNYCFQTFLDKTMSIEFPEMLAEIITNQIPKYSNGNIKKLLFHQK
Method in brief: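 HeLa GRE-bla reporter cells; 18 h compound exposure at 37 C; 2 h CCF4 loading at room temperature; fluorescence at 460 and 530 nm; EC50 by Hill equation.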

[10] = qHTS assay for small molecule antagonists of peroxisome proliferator-activated receptor delta signaling (AID 588535); settings: HEK293T PPARd-UAS-bla, beta-lactamase FRET ratio, 18 h; 460 nm channel;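 also: cells co-treated with a PPAR-delta agonist as stimulator during compound exposure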
Method in brief: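 Beta-lactamase reporter read-out (405 nm excitation, 460/530 nm emission) after CCF4 loading for 2 hrs at RT. HEK293T PPAR-delta-UAS-bla cells, 2% charcoal/dextran FBS, compounds for 18 hrs at 37 C. Hill fit gave IC50 and efficacy.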

[11] = target: Peroxisome proliferator-activated receptor gamma (Homo sapiens) (UniProt P37231); test: qHTS assay for small molecule antagonists of peroxisome proliferator-activated receptor gamma signaling (AID 588537; active = well fitted inhibition curve with a large enough effect in the signal ratio, with a control signal flat, not every such curve was filed as active; the % refers to the signal ratio;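 also: reporter cells co-stimulated with 50 nM rosiglitazone agonist during compound treatment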); settings: HEK293 PPARg-UAS-bla, beta-lactamase ratio, antagonist mode; series mostly up to 76.8 µM
Peroxisome proliferator-activated receptor gamma (Homo sapiens), sequence (P37231 whole entry, looked up): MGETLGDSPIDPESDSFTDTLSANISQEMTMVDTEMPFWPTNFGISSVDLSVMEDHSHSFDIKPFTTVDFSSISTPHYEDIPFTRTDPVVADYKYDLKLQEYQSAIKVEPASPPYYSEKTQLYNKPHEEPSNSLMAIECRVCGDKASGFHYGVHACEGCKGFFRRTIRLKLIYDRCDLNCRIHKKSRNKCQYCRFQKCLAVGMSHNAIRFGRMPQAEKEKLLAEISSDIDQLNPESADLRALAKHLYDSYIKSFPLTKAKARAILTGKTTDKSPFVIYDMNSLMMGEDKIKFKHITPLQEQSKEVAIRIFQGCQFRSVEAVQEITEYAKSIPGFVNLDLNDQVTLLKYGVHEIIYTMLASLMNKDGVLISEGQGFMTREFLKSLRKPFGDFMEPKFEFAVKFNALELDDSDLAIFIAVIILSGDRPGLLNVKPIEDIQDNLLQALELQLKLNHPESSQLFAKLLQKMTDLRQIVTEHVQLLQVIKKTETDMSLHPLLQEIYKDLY
Method in brief: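 Read-out: CCF4 fluorescence (ex 405, em 460/530 nm) after 2 h at RT. Cells were HEK293 carrying a UAS-bla reporter and treated 16 h at 37 C with compound plus rosiglitazone (50 nM final). Normalized to rosiglitazone and DMSO.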

[12] = target: Retinoic acid receptor RXR-alpha (Homo sapiens) (UniProt P19793); test: qHTS assay for small molecule antagonists of retinoid X receptor alpha signaling (AID 588546; active = well fitted inhibition curve with a large enough effect in the signal ratio, with a control signal flat, not every such curve was filed as active; the % refers to the signal ratio;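 also: cells stimulated with 9-cis-retinoic acid as agonist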); settings: HEK293T RXRa-UAS-bla, beta-lactamase ratio, antagonist mode
Retinoic acid receptor RXR-alpha (Homo sapiens), sequence (P19793 whole entry, looked up): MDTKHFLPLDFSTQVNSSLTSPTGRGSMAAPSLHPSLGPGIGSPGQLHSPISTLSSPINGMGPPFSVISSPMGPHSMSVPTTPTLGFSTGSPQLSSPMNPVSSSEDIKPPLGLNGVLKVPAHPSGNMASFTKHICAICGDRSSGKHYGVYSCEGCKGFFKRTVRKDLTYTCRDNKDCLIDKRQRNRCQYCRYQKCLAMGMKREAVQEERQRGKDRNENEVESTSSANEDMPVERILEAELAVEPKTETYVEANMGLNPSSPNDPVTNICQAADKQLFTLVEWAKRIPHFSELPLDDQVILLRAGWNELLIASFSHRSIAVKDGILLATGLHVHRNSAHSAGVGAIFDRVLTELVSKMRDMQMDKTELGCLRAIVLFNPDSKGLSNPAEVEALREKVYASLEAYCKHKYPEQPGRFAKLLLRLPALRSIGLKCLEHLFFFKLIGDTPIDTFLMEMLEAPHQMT
Method in brief: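 Beta-lactamase reporter inhibition, read as CCF4 fluorescence ratio (ex 405, em 460/530 nm) after 2 h at RT. HEK293T UAS-bla cells, 2500/well, were stimulated with 9-cis-RA at 500 or 100 nM final alongside test compound for 18 h at 37 C.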

[13] = qHTS assay for small molecule activators of the nuclear factor-kappa B (NF-kB) signaling pathway (AID 651749; active = well fitted activation curve with a large enough effect in the signal ratio; the % refers to the signal ratio); settings: NF-kB-bla ME-180 cells, beta-lactamase FRET ratio, 16 h; activation: stronger effect = higher value
Method in brief: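 NF-kB-bla ME-180 cells, 2,000/well; 23 nL compound or DMSO pinned; 16 hr, 37C/5% CO2; beta-lactamase FRET read-out.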

[14] = qHTS assay for cell viability of the p53RE-bla HCT-116 cell line (AID 743292); settings: p53RE-bla HCT-116 viability, ATP luminescence, 16 h; series mostly up to 95 µM; also: nearly all actives have a fitted effect of over 55% in size
Method in brief: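 CellSensor p53RE-bla HCT-116 cells (4,000/well) pre-incubated 5 h at 37 C, then exposed to compounds in DMSO for 16 h at 37 C. Viability read as ATP content by CellTiter-Glo luminescence after 30 min at room temperature.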

[15] = Cell Viability - BJ (AID 421; calls by dose curve;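 also: potency is read from the fitted curve at half-maximal effect; cells exposed to compound for 40 hours at 37 °C before readout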); settings: BJ fibroblast viability, qHTS
Method in brief: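 Cytotoxicity in human BJ foreskin fibroblasts is scored as loss of cellular ATP after a 40-hour exposure, measured by luciferase luminescence. Controls are DMSO and 100 uM tamoxifen.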

[16] = target: Bile acid receptor (Homo sapiens) (UniProt Q96RI1); test: qHTS assay for small molecule antagonists of farnesoid X receptor signaling (AID 588526; calls by dose curve); settings: HEK293T FXR-UAS-bla, beta-lactamase ratio, antagonist mode; series mostly up to 76.7 µM
Bile acid receptor (Homo sapiens), sequence (Q96RI1 whole entry, looked up): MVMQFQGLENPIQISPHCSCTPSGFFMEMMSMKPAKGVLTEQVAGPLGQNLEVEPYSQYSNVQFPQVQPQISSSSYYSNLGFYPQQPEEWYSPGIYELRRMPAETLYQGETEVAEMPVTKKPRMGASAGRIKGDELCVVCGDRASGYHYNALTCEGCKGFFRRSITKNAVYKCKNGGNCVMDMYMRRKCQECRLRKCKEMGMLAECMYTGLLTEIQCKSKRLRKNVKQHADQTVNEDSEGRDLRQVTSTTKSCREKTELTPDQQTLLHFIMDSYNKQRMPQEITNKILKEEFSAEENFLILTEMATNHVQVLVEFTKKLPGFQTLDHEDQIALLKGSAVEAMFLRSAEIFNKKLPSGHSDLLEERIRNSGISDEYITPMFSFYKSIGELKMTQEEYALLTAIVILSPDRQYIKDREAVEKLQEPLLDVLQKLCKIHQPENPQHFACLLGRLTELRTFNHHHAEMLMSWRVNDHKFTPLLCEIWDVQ
Method in brief: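 Antagonist mode: titrated compounds tested against chenodeoxycholic acid stimulation (normalized to 50 uM CDCA and DMSO) in GeneBLAzer HEK293T cells for 16 h. Beta-lactamase read by CCF4 fluorescence; IC50 from Hill fits.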

[17] = MultiTox-Fluor Cytotoxicity Assay - LYMP1-003 - Live Cells (AID 962); settings: LYMP1-003 lymphoblastoid cells, MultiTox-Fluor live-cell protease fluorescence; series mostly up to 92.2 µM;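 also: cytotoxic hits lower the live-cell protease signal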
Method in brief: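 Readout: live-cell fluorescence (Ex/Em=405/510) from GF-AFC cleavage after 60 min MultiTox-Fluor reagent at room temperature. Lymphoblastoid LYMP1-003 cells, 16 hr compound treatment, 37 C. Concentration-response fitted to standard Hill equation for AC50.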

[18] = target: Peroxisome proliferator-activated receptor alpha (Homo sapiens) (UniProt Q07869); test: qHTS assay for small molecule agonists of the peroxisome proliferator-activated receptor alpha (PPARalpha) signaling pathway (AID 651778); settings: PathHunter PPARalpha complementation, chemiluminescence, 6 h; stronger effect = higher value
Peroxisome proliferator-activated receptor alpha (Homo sapiens), sequence (Q07869 whole entry, looked up, the tested form may be a part): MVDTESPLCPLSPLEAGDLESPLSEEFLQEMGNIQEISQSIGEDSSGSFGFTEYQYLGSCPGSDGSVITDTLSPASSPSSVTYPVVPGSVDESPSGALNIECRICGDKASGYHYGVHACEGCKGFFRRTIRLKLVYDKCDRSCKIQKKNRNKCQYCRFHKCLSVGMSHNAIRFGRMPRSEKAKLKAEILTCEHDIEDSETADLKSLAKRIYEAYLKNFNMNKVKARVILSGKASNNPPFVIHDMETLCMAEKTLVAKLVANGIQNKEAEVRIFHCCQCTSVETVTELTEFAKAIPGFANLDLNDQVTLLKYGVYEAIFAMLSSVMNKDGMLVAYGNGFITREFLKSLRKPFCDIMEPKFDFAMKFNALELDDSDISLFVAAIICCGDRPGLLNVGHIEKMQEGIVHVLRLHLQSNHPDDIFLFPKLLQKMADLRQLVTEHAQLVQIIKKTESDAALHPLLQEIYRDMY
Method in brief: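 Enzyme-fragment complementation assay in which ligand-bound PPARalpha translocates and forms an active enzyme that generates chemiluminescence. Cells were plated overnight, exposed to compound for 6 hr at 37 C, and then given detection reagent for 60 min at room temperature.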

[19] = Cellular Toxicity (caspase-3) Mesangial (AID 660); settings: mesangial cells, normalized: DMSO 0%, 100 µM tamoxifen 100%; series mostly up to 91.7 µM;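 also: combined caspase 3 and 7 activity read by Caspase-Glo luminescence; cells exposed to compound for 16 h before the caspase read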
Method in brief: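 Luminescent Caspase-Glo 3/7 readout (aminoluciferin substrate cleavage, 20 min RT) after 16 h compound exposure at 37 °C of normal human mesangial cells. Signal increase normalized between DMSO basal and 100 uM tamoxifen; Hill-equation AC50.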

Structure (SMILES)	Potency [1]	caspase-3 activation [2]	Potency [3]	Potency [4]	Potency [5]	Potency [6]	Potency [7]	Potency [8]	activation [9]	max response [10]	Potency [11]	max response [12]	activation [13]	Potency [14]	Potency [15]	outcome [16]	Potency [17]	max response [18]	outcome [19]
CCCCOCCOP(=O)(OCCOCCCC)OCCOCCCC	> 92 µM (inactive)	-4.16% [at 91.7 µM] (inactive)	inactive	inactive	inactive	inactive	inactive	inactive	0.713% (inactive) and -16.4% (inactive)	25%	inactive	-9.74% (inactive) and -1.56% (inactive)	-1.15% (inactive) and -0.483% (inactive)	inactive					
C1CCC2CCCCC2C1 (stereo not drawn)		-7.58% (inactive)	inactive		inactive		inactive	inactive	11.1% (inactive)	-10.8%	inactive	-5.58% (inactive)		inactive	> 92 µM (inactive)	inactive			
C=C(C)C#N	> 92 µM (inactive)	7.27% (inactive)		inactive		inactive	inactive					-5.47% (inactive) and -20.9% (inactive)		inactive		inactive	inactive	-3.42% (inactive) and 0.836% (inactive)	
C=CC(N)=O			inactive	inactive			inactive			43.8% and 22.1%		17% (inactive) and -9.44% (inactive) and -5.75% (inactive)	-0.549% (inactive) and 0.0148% (inactive) and 0.73% (inactive)	inactive	> 92 µM (inactive)		inactive		
C=C(C)C(=O)OCC1CO1 (stereo not drawn)	> 92 µM (inactive)	-4.2% (inactive)		inactive		inactive	inactive	inactive	-3.77% (inactive)	-13.4%	inactive	4.24% (inactive)	0.768% (inactive)	inactive		inactive	inactive	-4.83% (inactive)	inactive
Cc1cccc([N+](=O)[O-])c1					inactive		inactive		4.17% (inactive) and -5.85% (inactive)	12.7% and -9.62%	inactive	4.38% (inactive) and -23.2% (inactive)	-0.494% (inactive) and -2.2% (inactive)		> 92 µM (inactive)	inactive			
ClC(Cl)=C(Cl)C(Cl)=C(Cl)Cl				inactive	inactive				-16.2% (inactive)	-24.7% and -5.61%		-0.928% (inactive) and 1.51% (inactive)			> 92 µM (inactive)		inactive	-0.178% (inactive) and -1.05% (inactive)	inactive
O=[N+]([O-])c1ccc(Cl)c(Cl)c1			inactive	inactive		inactive			0.986% (inactive)		inactive		-0.387% (inactive)	inactive		inactive	inactive	-3.39% (inactive)	
N#CCCCl		-13% (inactive) and 8.86% (inactive)			inactive		inactive	inactive				15.2% (inactive) and 9.43% (inactive)	-0.282% (inactive) and -0.0737% (inactive)						
CC(C)(C)OO	> 92 µM (inactive)	12.8% (inactive) and -1.63% (inactive)		inactive				inactive		26.2% and -4.41%	inactive	34% (inactive) and 10.1% (inactive)	-0.974% (inactive) and 0.475% (inactive)	inactive			inactive	-2.75% (inactive) and -4.99% (inactive)	
Brc1ccc(Oc2cc(Br)c(Br)cc2Br)c(Br)c1	> 92 µM (inactive)					inactive		inactive		18.7% and 4.79%		-5.38% (inactive) and -23.6% (inactive)	0.934% (inactive) and 2.14% (inactive) and 2.73% (inactive)				inactive		
Brc1ccccc1		-10.7% (inactive)	inactive	inactive			inactive	inactive		10.8%	inactive	-1.11% (inactive) and -6.34% (inactive)	1.07% (inactive) and -1.27% (inactive)				inactive		
O=C=NC1CCCCC1		5.04% (inactive) and -5.65% (inactive)	inactive		inactive						inactive					inactive		0.341% (inactive) and -3.39% (inactive)	inactive
CCN(CC)c1ccccc1				inactive	inactive	inactive	inactive		-4.16% (inactive)				-0.976% (inactive)	inactive		inactive	inactive	-1.88% (inactive)	inactive
Clc1nc(Cl)nc(Cl)n1				inactive		inactive	inactive	inactive	2.08% (inactive) and -5.01% (inactive)	-3.59% and 8.32%		12.3% (inactive) and -0.616% (inactive)	0.499% (inactive) and 0.444% (inactive)	inactive				-5.93% (inactive) and -1.12% (inactive)	inactive
CCCSC(=O)Cl		5.81% (inactive)	inactive	inactive	inactive		inactive					25.6% (inactive)	-0.498% (inactive)			inactive			inactive
OCC1CO1 (stereo not drawn)				inactive					-12% (inactive)	-3.17% and 28.4%	inactive	13.7% (inactive) and -0.419% (inactive)		inactive		inactive		-0.572% (inactive) and -0.317% (inactive)	
O=NN(CCO)CCO		4.45% (inactive)			inactive	inactive										inactive			
